# Measured values taken from PubChem BioAssay (EPA / NIEHS).
# Inconclusive results are not listed. Calls of active or inactive are those of the source. The calls were made as follows: active = hit-call score of the fitted dose curve at least 0.9, where 1 is the maximum; inconclusive = response in the unintended direction; inactive = score below 0.9.
# Biological target: Nuclear receptor subfamily 1 group I member 2 (Homo sapiens) (UniProt O75469)
# Assay: ATG_PXR_TRANS: Attagene TRANS-FACTORIAL HepG2 Assay for human Pregnane X Receptor (PXR) (AID 2283008)
# Procedure: ATG_TRANS is a cell-based, multiplexed-readout assay that uses HepG2, a human liver cell line, with measurements taken at 24 hours after chemical dosing in a 24-well plate.ATG_PXR_TRANS is one of 30 assay component(s) measured or calculated from the ATG_TRANS assay. It is designed to make measurements of mRNA induction, a form of inducible reporter, as detected with fluorescence intensity signals by Reverse transcription polymerase chain reaction (RT-PCR) and Capillary electrophoresis technology.Data from the assay component ATG_PXR_TRANS was analyzed into 1 assay endpoint. This assay endpoint, ATG_PXR_TRANS, was analyzed in the positive analysis fitting direction relative to DMSO as the negative control and baseline of activity. Using a type of inducible reporter, measures of mRNA for gain-of-signal activity can be used to understand the reporter gene at the transcription factor-level as they relate to the gene NR1I2. Furthermore, this assay endpoint can be referred to as a primary readout, because this assay has produced multiple assay endpoints where this one serves a reporter gene function. To generalize the intended target to other relatable targets, this assay endpoint is annotated to the nuclear receptor intended target family, where the subfamily is non-steroidal.
# Human liver HepG2 cells are transiently transfected with multiple reporter transcription units (MRTUs) in 6-well plates using FuGene 6 reagent (Roche; 3 ml FuGene/1 mg DNA). The MRTU constructs are regulated by a cis-regulating element (promoter). […] A major difference between the CIS and TRANS system is that in CIS activities of endogenous TFs are measured, whereas the TRANS assay evaluates changes in activities of exogenous, chimeric NR-Gal4 proteins. […] At the end of 24 hour incubation, total RNA was isolated using TriZol reagent (Invitrogen). The isolated RNA is then reverse-transcribed using oligo(dT) primer and Mo-MLV reverse transcriptase (Invitrogen) with DNAse I (Ambion) treatment for 30 min. The one-tenth of the produced cDNA was amplified by PCR using Taq DNA polymerase (Invitrogen) and two reporter sequence-specific primers. The PCR products were fluorescently labeled by primer extension with 6-arboxyfluorescein (6-FAM) 5'-labeled reporter sequence-specific primer (2 min at 95 C, 20 s at 68 C and 10 min at 72 C) and these products were digested with 5U of HpaI (New England Biolabs) for 2h at 37 C. The fragments were purified using Qiaquick PCR columns (Qiagen), analyzed on an ABI 3130xL genetic analyzer (Applied Biosystems) with peak positions identified by using a set of X-rhodamine (ROX)-labeled MapMarker1000 molecular weight standards (BioVentures). The raw capillary electrophoresis data was processed using Attagraph software (Attagene).
# Chain of Nuclear receptor subfamily 1 group I member 2 (Homo sapiens) (O75469 whole entry, looked up): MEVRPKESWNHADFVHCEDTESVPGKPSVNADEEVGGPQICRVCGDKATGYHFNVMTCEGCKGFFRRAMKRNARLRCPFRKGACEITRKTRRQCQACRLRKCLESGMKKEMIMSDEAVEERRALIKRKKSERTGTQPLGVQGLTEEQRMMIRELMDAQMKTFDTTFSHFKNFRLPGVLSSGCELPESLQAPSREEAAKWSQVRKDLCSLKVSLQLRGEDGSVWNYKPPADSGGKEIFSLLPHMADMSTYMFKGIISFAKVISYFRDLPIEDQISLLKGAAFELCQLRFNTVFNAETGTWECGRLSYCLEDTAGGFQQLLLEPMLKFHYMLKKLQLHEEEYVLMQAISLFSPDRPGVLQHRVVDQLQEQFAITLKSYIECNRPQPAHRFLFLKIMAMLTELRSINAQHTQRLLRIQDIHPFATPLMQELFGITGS
Compound,AC50,outcome
Cn1cnc([N+](=O)[O-])c1Sc1ncnc2nc[nH]c12,29.8 µM (active),–
C1=CCCC=CCCC=CCC1,56.5 µM (active),–
CCCN(C1CCN(C(=O)C2CCNCC2)CC1)[C@@H]1CCc2ccc(OC)cc2C1,–,inactive
CC(C)CC(C)(O)C#CC(C)(O)CC(C)C (stereo not given),11.9 µM (active),–
CCN(C(=O)c1cc(C)cc(OC[C@H](C)Nc2ccncc2)c1)C(C)C,7.38 µM (active),–
O=C(O)CC(O)C(=O)O (stereo not given),–,inactive
COCCOc1cc2cc(C(=O)NC3CCN(C(C)C)CC3)n(CC(=O)Nc3ccc(Cl)cn3)c2cn1,–,inactive
COc1cccc(-c2ccc(/C=C\CN3CCCCCC3)cc2Cl)c1,4.81 µM (active),–
O=C(O)CCN(C1(C(=O)NO)CCCC1)S(=O)(=O)c1ccc(Oc2ccc(F)cc2)cc1,–,inactive
CC(=O)c1ccc2c(c1)[C@H](NC(=O)c1ccc(F)cc1)[C@@H](O)C(C)(C)O2,12.7 µM (active),–
C=CCCCCCCCCC(=O)O,–,inactive
CCOC(=O)CC(CC(=O)OCC)(OC(C)=O)C(=O)OCC,–,inactive
COc1ccc(-n2nc(C(F)F)cc2-c2ccc(S(C)=O)cc2)cc1 (stereo not given),–,inactive
Cc1ccc(S(=O)(=O)O)cc1C,–,inactive
CC(C)=CCCC(C)=CC=O,4.42 µM (active),–
O=C1CCCCCN1,–,inactive
CCCCCCCCO,–,inactive
CC(=O)OC[C@H]1O[C@@](COC(C)=O)(O[C@H]2O[C@H](COC(C)=O)[C@@H](OC(C)=O)[C@H](OC(C)=O)[C@H]2OC(C)=O)[C@@H](OC(C)=O)[C@@H]1OC(C)=O,–,inactive
Nc1cccc(N)c1,–,inactive
CC(C)c1cccc(C(C)C)c1N1C(=O)c2ccc(O)cc2C1=O,0.242 µM (active),–

Compound,AC50,outcome
Cc1c(-c2cccnc2)c2ccccc2n1CCCCC(=O)O,–,inactive
Cn1c(=O)cc(Oc2ccc(F)cc2F)c2cnc(NCC(C)(C)O)nc21,–,inactive
CC/C(=C\C(=N/O)C(N)=O)C(C)[N+](=O)[O-] (stereo not given),–,inactive
Nc1ccc(Nc2ccccc2)cc1,–,inactive
CC(C)=CCC/C(C)=C\CO,8.73 µM (active),–
CCCCCCCCCCCCc1ccccc1,–,inactive
Cn1c(=O)c2c(ncn2C)n(C)c1=O,–,inactive
CNS(=O)(=O)c1cc(C(=O)N2CCC(CCN3C4CCC3CC(n3c(C)nc5ccccc53)C4)(c3cccc(F)c3)CC2)c(Cl)cc1F (stereo not given),0.779 µM (active),–
CCCCC(CC)COC(=O)CCCCCCCCC(=O)OCC(CC)CCCC (stereo not given),–,inactive
Cc1ccc(C)c(O)c1,–,inactive
CC(O)CN(CCN(CC(C)O)CC(C)O)CC(C)O (stereo not given),–,inactive
Fc1ccccc1[C@@H](F)COC1CCC(Nc2ncnc3[nH]ncc23)CC1 (stereo not given in full),–,inactive
CCOC(=O)COc1ccc2c(c1)CC(NCC(O)c1cccc(Cl)c1)CC2 (stereo not given),–,inactive
CC[C@H](C)C(=O)O[C@H]1C[C@@H](C)C=C2C=C[C@H](C)[C@H](CC[C@@H]3C[C@@H](O)CC(=O)O3)[C@H]21,2.51 µM (active),–
C=CC(=C)CCC=C(C)C,–,inactive
CC[C@H]1CC[C@H](NCc2cc3c(cc2OC)[C@H]2C[C@H]2C(=O)N3C)[C@H](c2ccccc2)N1,3.94 µM (active),–
CN(C)c1ccc(N=NS(=O)(=O)O)cc1,–,inactive
COc1ccc(/C=C/S(=O)(=O)NC(=O)c2ccc(C)cc2Cl)cc1,–,inactive
COc1ccc2sc(C(=O)Nc3nnn[nH]3)c(OC(C)C)c2c1,–,inactive
CC(C)=CCC/C(C)=C/CO,–,inactive
